{
  "source": "PubChem BioAssay (NCI)",
  "note": "Compounds without any hit were thinned out: in the full panel of roughly 83,000, 20% have a hit.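 Percent growth is the endpoint: 0 to 100 indicates growth inhibition (40 means 60% inhibition), 0 means no net growth, and negative values indicate cell death.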 Unmarked numbers belong to inactive results. The source made the active and inactive calls. Rule for the calls: active = growth percent below 10; inactive = the rest.",
  "data": [
    {"test_system": "NCI-H226 lung", "test": "NCI-60 one-dose screen, 48 h (100 = growth as untreated, 0 = no growth, -100 = all killed)", "conditions": "10 µM unless noted", "values": [
      {"smiles": "C=CCn1c(SCC(=O)Nc2ccc(C(=O)/C=C/c3ccc(OC)cc3)cc2)nnc1-c1ccccc1", "growth": "90.3%"},
      {"smiles": "COc1cc2ncnc(Nc3ccc(F)c(Cl)c3)c2cc1OCC(=O)N1CCN(c2ccc(F)cc2)CC1", "growth": "96.3%"},
      {"smiles": "Cc1ccc2nc(Cl)c(Cn3nnnc3SCc3ccccc3)cc2c1", "growth": "79.6%"},
      {"smiles": "CN1CCN(CCOc2ccc(-c3cnc4c(-c5ccc(C(F)(F)F)cc5)cnn4c3)cc2)CC1", "growth": "87.8%"},
      {"smiles": "C/C(C=O)=C\\c1ccc2c(c1)OCO2", "growth": "85.2%"},
      {"smiles": "Cc1ccc(O)c(NC(=O)c2ccc(CNc3ccnc(C(F)(F)F)c3)cc2)c1", "growth": "74%"},
      {"smiles": "O=C1/C(=C/c2ccc(C(F)(F)F)cc2)COc2ccc(O)c(O)c21", "growth": "81.1%"},
      {"smiles": "O=C(N/N=C/c1ccc(O)cc1O)c1ccc(Nc2ccnc(C(F)(F)F)c2)cc1", "growth": "16.8%"},
      {"smiles": "O=c1[nH]c(-c2ccc(Cl)cc2)cn1-c1ccc(-n2cc(-c3ccc(Cl)cc3)[nH]c2=O)cc1", "growth": "91.1%"},
      {"smiles": "CC1O[C@@H]2C[C@@](O)([C@H]1O)n1c3ccccc3c3c4c(c5c6ccccc6n2c5c31)C(=O)NC4=O", "note": "(stereo not given in full)", "growth": "37.2%"},
      {"smiles": "COC1=CC(c2ccc[nH]2)=N/C1=C\\c1[nH]c(C)c(CC(=O)OCc2ccccc2)c1C", "growth": "10.5%"},
      {"smiles": "NC(=O)c1ccc(NC(=O)c2oc3ccccc3c2-c2cnn(-c3ccccc3)c2)cc1", "growth": "13.9% [50 µM]"},
      {"smiles": "CCOC(=O)N1CCN(S(=O)(=O)c2oc(-c3ccc(Cl)cc3)nc2C#N)CC1", "growth": "93.4%"},
      {"smiles": "Cc1nn(-c2ccccc2)c(N2CCCCC2)c1/C=N/NC(=O)Cn1c(=O)sc2ccccc21", "growth": "92.8%"},
      {"smiles": "CN(C)c1ccc(C(=NO)c2ccc(N(C)C)cc2)cc1", "growth": "78.5%"},
      {"smiles": "Clc1ccc(-c2nc(-c3c[nH]c4ncccc34)cs2)cc1", "growth": "47.7% [100 µM]"},
      {"smiles": "COc1ccc(C(c2cc(OC)c(OC)c(OC)c2)N2CCCC2)cc1", "note": "(stereo not given)", "growth": "87.6%"},
      {"smiles": "COc1cccc(C(=O)OCC(O)C(=O)NC23CC4CC(CC(C4)C2)C3)c1", "note": "(stereo not given)", "growth": "93.5%"},
      {"smiles": "C=CC(=O)N1CCN(c2ccc3cccc(NC(=O)c4cnc(C)cn4)c3n2)CC1", "growth": "42.9%"},
      {"smiles": "CCOC(=O)c1c(C)c2c(n1C)CSc1cc(S(=O)(=O)c3ccccc3)c(=O)[nH]c1-2", "growth": "24.3% [100 µM]"},
      {"smiles": "CCCCCCCCNc1cc2c3c(c1)CCCN3CCC2", "growth": "39.1%"},
      {"smiles": "COc1ccc(OC)c(-c2cn3nc(-c4c[nH]c5ccc(Br)cc45)sc3n2)c1", "growth": "89.9%"},
      {"smiles": "CS(=O)(=O)Nc1cc(-c2ccc3ncnc(Nc4ccc5c(cnn5Cc5cccnc5)c4)c3c2)cnc1Cl", "growth": "76.4%"},
      {"smiles": "C=CCN=C(N)SCCCCCCSC(N)=NCC=C", "growth": "97.1%"},
      {"smiles": "COc1cc(C2C3=C(COC3=O)N(CCO)c3cc4c(cc32)OCCO4)cc(OC)c1OC", "note": "(stereo not given)", "growth": "13.5%"},
      {"smiles": "COc1ccc2[nH]cc(-c3nc(-c4cn(C)c5ccncc45)cs3)c2c1", "growth": "106%"},
      {"smiles": "COc1cccc(NC(=O)c2cccc(C3CCc4c(cc(OC)c(OC)c4OC)O3)c2)c1", "note": "(stereo not given)", "growth": "53.7%"},
      {"smiles": "Cn1c(O)c(C(/C=C/c2ccccc2)=Nc2ccccc2N)c(=O)n(C)c1=O", "growth": "97.9%"},
      {"smiles": "CC1=C(C(=O)n2c3ccccc3c3ccccc32)C(c2cccc([N+](=O)[O-])c2)C(C(=O)n2c3ccccc3c3ccccc32)=C(C)N1", "growth": "96.9%"},
      {"smiles": "O=C(O)c1cn(C2CC2)c2cc(N3CCN(C(=O)N/N=C/c4ccccc4)CC3)c(F)cc2c1=O", "growth": "88%"},
      {"smiles": "CC1(C)CCC(S(=O)(=O)c2ccc3c(c2)/C(=N\\O)c2cc(S(=O)(=O)N4CCN(c5ccc(F)cc5O)CC4)ccc2-3)CC1", "growth": "-57% (active)"},
      {"smiles": "Cc1ccc(C)n1/C=C/n1c(C)ccc1C", "growth": "99%"},
      {"smiles": "CCOC(=O)C(=Cc1cccc(C#N)c1)C(=O)OCC", "growth": "38.1%"},
      {"smiles": "COc1cc(-c2nc(NC(C)=O)sc2-c2ccnc(NCCNS(=O)(=O)c3ccccc3)n2)ccc1Cl", "growth": "57.1%"},
      {"smiles": "CCN1CCN(CC(=O)Nc2nc3ccc(NCc4ccc(Br)cc4)cc3s2)CC1", "growth": "64.6%"},
      {"smiles": "C/C(=N\\Nc1nc(C)cs1)c1cc2ccccc2o1", "growth": "76.7%"},
      {"smiles": "COc1ccccc1-n1c(-c2cc(O)ccc2C)cn2c3c(=O)[nH]c(=O)n(C)c3nc12", "growth": "107%"},
      {"smiles": "N#C/C(=C\\c1ccc(Br)cc1)c1cc2ccccc2[nH]1", "growth": "92.7%"},
      {"smiles": "COc1ccc(C2=C/C(=C\\c3ccc(Cl)cc3)C(=O)N2/N=C/c2ccc(Cl)cc2)cc1", "growth": "93.1%"},
      {"smiles": "CC(O)c1ncc(/C=C2\\SC(=S)N(Cc3ccccc3)C2=O)s1", "note": "(stereo not given)", "growth": "97.2%"}
    ]},
    {"test_system": "NCI-H322M lung", "test": "NCI-60 one-dose screen, 48 h (100 = growth as untreated, 0 = no growth, -100 = all killed)", "conditions": "10 µM unless noted", "values": [
      {"smiles": "C=CCn1c(SCC(=O)Nc2ccc(C(=O)/C=C/c3ccc(OC)cc3)cc2)nnc1-c1ccccc1", "growth": "89%"},
      {"smiles": "COc1cc2ncnc(Nc3ccc(F)c(Cl)c3)c2cc1OCC(=O)N1CCN(c2ccc(F)cc2)CC1", "growth": "36.5%"},
      {"smiles": "Cc1ccc2nc(Cl)c(Cn3nnnc3SCc3ccccc3)cc2c1", "growth": "105%"},
      {"smiles": "CN1CCN(CCOc2ccc(-c3cnc4c(-c5ccc(C(F)(F)F)cc5)cnn4c3)cc2)CC1", "growth": "64.3%"},
      {"smiles": "C/C(C=O)=C\\c1ccc2c(c1)OCO2", "growth": "135%"},
      {"smiles": "Cc1ccc(O)c(NC(=O)c2ccc(CNc3ccnc(C(F)(F)F)c3)cc2)c1", "growth": "65.3%"},
      {"smiles": "O=C1/C(=C/c2ccc(C(F)(F)F)cc2)COc2ccc(O)c(O)c21", "growth": "50.2%"},
      {"smiles": "O=C(N/N=C/c1ccc(O)cc1O)c1ccc(Nc2ccnc(C(F)(F)F)c2)cc1", "growth": "-3.47% (active)"},
      {"smiles": "O=c1[nH]c(-c2ccc(Cl)cc2)cn1-c1ccc(-n2cc(-c3ccc(Cl)cc3)[nH]c2=O)cc1", "growth": "115%"},
      {"smiles": "CC1O[C@@H]2C[C@@](O)([C@H]1O)n1c3ccccc3c3c4c(c5c6ccccc6n2c5c31)C(=O)NC4=O", "note": "(stereo not given in full)", "growth": "62.8%"},
      {"smiles": "COC1=CC(c2ccc[nH]2)=N/C1=C\\c1[nH]c(C)c(CC(=O)OCc2ccccc2)c1C", "growth": "25.9%"},
      {"smiles": "NC(=O)c1ccc(NC(=O)c2oc3ccccc3c2-c2cnn(-c3ccccc3)c2)cc1", "growth": "23.7% [50 µM]"},
      {"smiles": "CCOC(=O)N1CCN(S(=O)(=O)c2oc(-c3ccc(Cl)cc3)nc2C#N)CC1", "growth": "99.3%"},
      {"smiles": "Cc1nn(-c2ccccc2)c(N2CCCCC2)c1/C=N/NC(=O)Cn1c(=O)sc2ccccc21", "growth": "76.3%"},
      {"smiles": "CN(C)c1ccc(C(=NO)c2ccc(N(C)C)cc2)cc1", "growth": "81.3%"},
      {"smiles": "Clc1ccc(-c2nc(-c3c[nH]c4ncccc34)cs2)cc1", "growth": "61.7% [100 µM]"},
      {"smiles": "COc1ccc(C(c2cc(OC)c(OC)c(OC)c2)N2CCCC2)cc1", "note": "(stereo not given)", "growth": "87.5%"},
      {"smiles": "COc1cccc(C(=O)OCC(O)C(=O)NC23CC4CC(CC(C4)C2)C3)c1", "note": "(stereo not given)", "growth": "96.4%"},
      {"smiles": "C=CC(=O)N1CCN(c2ccc3cccc(NC(=O)c4cnc(C)cn4)c3n2)CC1", "growth": "21.2%"},
      {"smiles": "CCOC(=O)c1c(C)c2c(n1C)CSc1cc(S(=O)(=O)c3ccccc3)c(=O)[nH]c1-2", "growth": "28.1% [100 µM]"},
      {"smiles": "CCCCCCCCNc1cc2c3c(c1)CCCN3CCC2", "growth": "111%"},
      {"smiles": "COc1ccc(OC)c(-c2cn3nc(-c4c[nH]c5ccc(Br)cc45)sc3n2)c1", "growth": "50.6%"},
      {"smiles": "CS(=O)(=O)Nc1cc(-c2ccc3ncnc(Nc4ccc5c(cnn5Cc5cccnc5)c4)c3c2)cnc1Cl", "growth": "68.7%"},
      {"smiles": "C=CCN=C(N)SCCCCCCSC(N)=NCC=C", "growth": "103%"},
      {"smiles": "COc1cc(C2C3=C(COC3=O)N(CCO)c3cc4c(cc32)OCCO4)cc(OC)c1OC", "note": "(stereo not given)", "growth": "36.9%"},
      {"smiles": "COc1ccc2[nH]cc(-c3nc(-c4cn(C)c5ccncc45)cs3)c2c1", "growth": "90.9%"},
      {"smiles": "COc1cccc(NC(=O)c2cccc(C3CCc4c(cc(OC)c(OC)c4OC)O3)c2)c1", "note": "(stereo not given)", "growth": "54.2%"},
      {"smiles": "Cn1c(O)c(C(/C=C/c2ccccc2)=Nc2ccccc2N)c(=O)n(C)c1=O", "growth": "105%"},
      {"smiles": "CC1=C(C(=O)n2c3ccccc3c3ccccc32)C(c2cccc([N+](=O)[O-])c2)C(C(=O)n2c3ccccc3c3ccccc32)=C(C)N1", "growth": "98.4%"},
      {"smiles": "O=C(O)c1cn(C2CC2)c2cc(N3CCN(C(=O)N/N=C/c4ccccc4)CC3)c(F)cc2c1=O", "growth": "100%"},
      {"smiles": "CC1(C)CCC(S(=O)(=O)c2ccc3c(c2)/C(=N\\O)c2cc(S(=O)(=O)N4CCN(c5ccc(F)cc5O)CC4)ccc2-3)CC1", "growth": "-46.9% (active)"},
      {"smiles": "Cc1ccc(C)n1/C=C/n1c(C)ccc1C", "growth": "103%"},
      {"smiles": "CCOC(=O)C(=Cc1cccc(C#N)c1)C(=O)OCC", "growth": "91%"},
      {"smiles": "COc1cc(-c2nc(NC(C)=O)sc2-c2ccnc(NCCNS(=O)(=O)c3ccccc3)n2)ccc1Cl", "growth": "79.1%"},
      {"smiles": "CCN1CCN(CC(=O)Nc2nc3ccc(NCc4ccc(Br)cc4)cc3s2)CC1", "growth": "84.9%"},
      {"smiles": "C/C(=N\\Nc1nc(C)cs1)c1cc2ccccc2o1", "growth": "93.1%"},
      {"smiles": "COc1ccccc1-n1c(-c2cc(O)ccc2C)cn2c3c(=O)[nH]c(=O)n(C)c3nc12", "growth": "36%"},
      {"smiles": "N#C/C(=C\\c1ccc(Br)cc1)c1cc2ccccc2[nH]1", "growth": "91.6%"},
      {"smiles": "COc1ccc(C2=C/C(=C\\c3ccc(Cl)cc3)C(=O)N2/N=C/c2ccc(Cl)cc2)cc1", "growth": "89.7%"},
      {"smiles": "CC(O)c1ncc(/C=C2\\SC(=S)N(Cc3ccccc3)C2=O)s1", "note": "(stereo not given)", "growth": "100%"}
    ]}
  ]
}
